Experimental data from PubChem BioAssay (NCI).
Compounds without any hit were thinned out: in the full panel of roughly 79,000, 15% have a hit. Values without a mark were called inactive. Activity calls are given as the source filed them. Rule as the data show it: active = growth inhibition above about 70%; inactive = the rest.

Columns and labels:
[1] = NCI Yeast Anticancer Drug Screen. Data for the rad50 strain (AID 155);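 also: 0% = growth of vehicle-only cultures of the same strain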; conditions: S. cerevisiae rad50 strain growth inhibition; at 50.0 µM; hits give high values
Method in brief: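 Inhibition values express reduced yeast growth in compound-treated cultures relative to vehicle-treated controls.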

[2] = NCI Yeast Anticancer Drug Screen. Data for the mec2-1 strain (AID 157); conditions: S. cerevisiae mec2-1 strain, at 50.0 µM, hits give high values
Method in brief: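 Yeast mec2-1 mutant treated with compound. Readout: growth inhibition vs vehicle controls.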

[3] = NCI Yeast Anticancer Drug Screen. Data for the sgs1 mgt1 strain (AID 161);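 also: 0% = growth of cultures given vehicle only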; conditions: S. cerevisiae sgs1 mgt1 strain, at 50.0 µM, hits give high values
Method in brief: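 Inhibition of yeast growth, normalised to vehicle-treated controls, is reported for a strain bearing genetic alterations in DNA damage repair.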

[4] = NCI Yeast Anticancer Drug Screen. Data for the cln2 rad14 strain (AID 165);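 also: 0% = growth equal to vehicle treated cultures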; conditions: S. cerevisiae cln2 rad14 strain, at 50.0 µM, hits give high values
Method in brief: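 cln2 rad14 yeast strain; compound exposure; growth inhibition read vs vehicle controls.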

[5] = NCI Yeast Anticancer Drug Screen. Data for the bub3 strain (AID 167); conditions: S. cerevisiae bub3 mutant strain, at 50.0 µM, hits give high values
Method in brief: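 Steps: expose the mutant yeast strain to compound; grow alongside vehicle-treated cultures; measure growth; express inhibition against the vehicle cultures.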

[6] = NCI Yeast Anticancer Drug Screen. Data for the mlh1 rad18 strain (AID 175); conditions: S. cerevisiae mlh1 rad18 strain growth inhibition; at 50.0 µM; hits give high values
Method in brief: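 Yeast w/ defined DNA-repair lesions; compound exposure; growth vs vehicle controls → % inhibition.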

| Structure (SMILES) | growth inhibition [1] | growth inhibition [2] | growth inhibition [3] | growth inhibition [4] | growth inhibition [5] | growth inhibition [6] |
| --- | --- | --- | --- | --- | --- | --- |
| CCC(C)OC(=S)S.[Ag] (configuration not stated) | 5.25% | -7.2% | 0.7% | -9.4% | -1.85% | 10.7% |
| O=C(O)C(CO)(c1ccccc1)c1ccccc1 | -3.2% | -3.9% | -8.25% | -1.65% | -1.55% | -0.15% |
| Cc1cc(C)nc(N(C)CCN2CCCCC2)c1 | -6.5% | -3.1% | 3.4% | -25.1% | 5.45% | -5.85% |
| O=C1C=C(n2ccccc2=O)CCC1 | 8.05% | 2.15% | 11.4% | -29.1% | -1.8% | 0.05% |
| Cc1cc(N(CCC#N)CCC#N)ccc1/C(N=Nc1ccccc1)=N\NC(=O)c1ccccc1 | 22.3% | 16.6% | 11.2% | -8.5% | -16.1% | 31.8% |
| CCCCCC/C=C/CCCCCCCc1cccc(OC)c1 (tested in a mixture with another compound) | 3.85% | -5.9% | 3.6% | -14.7% | 1.25% | 12.1% |
| CCCCCCCCCCCCC(F)C(=O)OCC1OC(n2cc(C)c(=O)[nH]c2=O)CC1N=[N+]=[N-] (configuration not stated) | 3.25% | -15.7% | 36.4% | -14.8% | 10.7% | 14.8% |
| CNc1cc2oc(=O)cc(C)c2cc1C | 19.8% | -12.5% | 6.8% | 3.6% | 14.2% | 10.4% |
| Cc1ccc(S(=O)(=O)N2CCN(S(=O)(=O)c3ccc(C)cc3)COC2)cc1 | -1.1% | -0.4% | -5.15% | -3.85% | -1.6% | -9.85% |
| O=C(OCc1ccccc1CN1CCOCC1)c1cccc(Cl)c1 | 13.8% | -1.55% | 17.3% | -0.05% | -6.25% | 7.35% |
| CC(C)OCCCNc1ncnc2c1cnn2-c1ccc(Cl)cc1 | 3.55% | -9.15% | 3.55% | -11.8% | -13.6% | -4.9% |
| COc1cc(C(c2ccc3c(c2)OCO3)C2SCCCS2)cc(OC)c1OC (configuration not stated) | 25.2% | 13.7% | 21% | 6.6% | -12% | 37.9% |
| O=C(NNC1=NCCCN1)c1ccco1 | 2.1% | -0.75% | 9.25% | -22.2% | 7.5% | -3.85% |
| CCCCCCCCCCCCCCCCCCNC(=O)Nc1ccc(OC)cc1OC | 15.4% | 37% | -0.3% | 3% | 2.8% | 13.3% |
| O=C(O)C(CSC(c1ccccc1)(c1ccccc1)c1ccccc1)Nc1ccccc1[N+](=O)[O-] (configuration not stated) | 99% (active) | 99.2% (active) | 99.4% (active) | 98% (active) | 98.3% (active) | 99.2% (active) |
| Cc1cc2c(cc1C)NC(=O)CC(=O)N2 | -3.45% | -28.8% | -8.45% | 1.95% | -18.7% | 14.4% |
| CCOC(=O)C(NC(=S)Cc1ccccc1)C(=O)OCC | 10.1% | -2.85% | -4.8% | -5.7% | 9.75% | -0.35% |
| CSc1ccc(OC(=O)Nc2cc(Cl)ccc2C)cc1 | 4.35% | 14.8% | 25.9% | -0.6% | 38% | 5.75% |
| CC1(C)CC(=O)C2=C(SC3=C(C2)C(=O)CC(C)(C)S3)S1 | -5.75% | -2.5% | 2.8% | -7.25% | -9.85% | -3.3% |

| Structure (SMILES) | growth inhibition [1] | growth inhibition [2] | growth inhibition [3] | growth inhibition [4] | growth inhibition [5] | growth inhibition [6] |
| --- | --- | --- | --- | --- | --- | --- |
| CCCCCCc1cc(C(=O)N/N=C/c2ccccc2O)c2ccccc2n1 | -35.2% | -8.1% | 16% | -13.2% | 67.6% | -2.95% |
| CC(=O)Oc1ccc(CC(C)C(C)Cc2ccc(OC(C)=O)c(OC(C)=O)c2)cc1OC(C)=O (configuration not stated) | 51% | 23% | 50% | 7.4% | 0.5% | 26.5% |
| CC(=O)Nc1ccc2nc(N)sc2c1 | 13% | 5.55% | -16.1% | -3.65% | 3.8% | 6.6% |
| Cc1ccc(C(C)C)cc1[N+](=O)[O-] | 9.9% | -3.55% | -17.7% | -41% | -13.6% | -21.3% |
| O=C(Nc1ccc(S(=O)(=O)/N=c2\ncccn2C(=O)C(C(F)(F)F)C(F)(F)F)cc1)C(C(F)(F)F)C(F)(F)F | -5% | 11.9% | -0.65% | 22.2% | 28.4% | -26.8% |
| COc1ccc2c(c1)OC(C)(C)c1c-2n(C)c2c(F)cccc2c1=O | 14.8% | 8.7% | 16.1% | 14.2% | 5.35% | 29.8% |
| COc1ccc2c(c1)CCCN2S(=O)(=O)c1ccccc1[N+](=O)[O-] | -25.7% | -3.9% | -17.9% | -7.65% | 39.2% | 1.85% |
| CCC1(CC)C(=O)N(C(=O)c2cc(OC)c(OC)c(OC)c2)N(C(=O)c2cc(OC)c(OC)c(OC)c2)C1=O | 13.2% | -0.1% | -2.2% | -11% | 6.75% | 14.8% |
| NC(=O)C(O)C(O)CO (configuration not stated) | -8.8% | -9.35% | -15.2% | 7.2% | -8.8% | -5.25% |
| OC1C=COC2COC(c3ccccc3)OC12 (configuration not stated) | 4.1% | -8.95% | 6.1% | -21.1% | -5.4% | 10.2% |
| O=C(N/N=C/c1cc(-c2ccccc2Cl)c(-c2ccccc2Cl)o1)c1ccncc1 | 14.5% | 23.6% | 38.4% | 28% | 26.7% | 28.3% |
| O=[N+]([O-])c1ccc(N/N=C/c2ccccc2O)c([N+](=O)[O-])c1 | 5.05% | 20.5% | 4.8% | -6.8% | 1.05% | 4.2% |
| Cc1nc(N)c(-c2ccccc2)s1 | 18.1% | -15.9% | 7.2% | -11.2% | -7.85% | 11.9% |
| CCOC(=O)C12CCC(C(=O)OCC)(CC13OCCO3)C1(C2)OCCO1 | 11.1% | 9.95% | 10% | 5.55% | 7.35% | 15.9% |
| Cc1ccc2[nH]c(C)c(C(=O)c3ccncc3)c2c1 | -2.75% | -15.4% | 4.15% | -8.35% | -10.7% | -9.45% |
| N#CC(CC(=O)c1ccccc1)c1ccccc1 (configuration not stated) | -10.3% | 4.95% | -18.9% | -28.9% | -14.3% | -7.05% |
| CN1CCC2(C1)C1CC3CC(C1)CC2C3 (configuration not stated) | 1.2% | -13.9% | -8.5% | -7.3% | 3.4% | -9.35% |
| CC(C)(Oc1ccc(Cl)cc1)C(=O)NC1CC(C)(C)N(O)C(C)(C)C1 | -0.4% | 4.95% | -13.2% | -48.5% | -43.2% | -18.4% |
